Results reported in publication PMC11006913.
Substitutions are numbered along the chain they refer to.

Assays:
Assay in all cases: PBM; 200 nM protein, PBS
Conditions in all cases: dsDNA, one strand shown
CRX [1] = molecular target: CRX (Homo sapiens, UniProt O43186 26-111)
HOXA7 [2] = molecular target: HOXA7 (Homo sapiens, UniProt P31268 116-202)
CRX [3] = molecular target: CRX (Homo sapiens, UniProt O43186 26-111, E42D)
HOXA7 [4] = molecular target: HOXA7 (Homo sapiens, UniProt P31268 116-202, W177C)
CRX [5] = molecular target: CRX (Homo sapiens, UniProt O43186 26-111, R41L)
ALX4 [6] = molecular target: ALX4 (Homo sapiens, UniProt Q9H161 200-286)
ALX4 [7] = molecular target: ALX4 (Homo sapiens, UniProt Q9H161 200-286, Q225E)
PAX4 [8] = molecular target: T1, PAX4 (Homo sapiens, UniProt O43316 9-242, R200K)
T1 sequence: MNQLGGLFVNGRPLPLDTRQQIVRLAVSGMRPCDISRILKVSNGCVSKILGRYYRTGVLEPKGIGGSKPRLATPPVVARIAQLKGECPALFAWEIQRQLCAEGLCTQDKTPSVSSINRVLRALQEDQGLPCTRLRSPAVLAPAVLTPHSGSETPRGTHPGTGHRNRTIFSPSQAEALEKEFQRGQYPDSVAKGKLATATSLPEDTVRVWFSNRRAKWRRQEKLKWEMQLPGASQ

PAX4 [9] = molecular target: T2, PAX4 (Homo sapiens, UniProt O43316 9-242)
T2 sequence: T1 sequence with K192R

PAX4 [10] = molecular target: T3, PAX4 (Homo sapiens, UniProt O43316 9-242, R200Q)
T3 sequence: T1 sequence with K192Q

PITX2 = PITX2 (Homo sapiens, UniProt Q99697 72-157)
PAX4 [11] = molecular target: T4, PAX4 (Homo sapiens, UniProt O43316 9-242, F177V)
T4 sequence: T1 sequence with F169V, K192R

HOXA2 [12] = molecular target: HOXA2 (Homo sapiens, UniProt O43364 129-215, R185T)
HOXA2 [13] = molecular target: HOXA2 (Homo sapiens, UniProt O43364 129-215, R185K)
HOXA2 [14] = molecular target: HOXA2 (Homo sapiens, UniProt O43364 129-215, Y150S)
HOXA2 [15] = molecular target: HOXA2 (Homo sapiens, UniProt O43364 129-215)
HOXB6 [16] = molecular target: HOXB6 (Homo sapiens, UniProt P17509 132-218, K202E)
HOXB6 [17] = molecular target: HOXB6 (Homo sapiens, UniProt P17509 132-218)
PAX4 [18] = molecular target: T5, PAX4 (Homo sapiens, UniProt O43316 9-242, F177Y)
T5 sequence: T1 sequence with F169Y, K192R

HOXC10 [19] = molecular target: HOXC10 (Homo sapiens, UniProt Q9NYD6 254-340)
ALX3 = ALX3 (Homo sapiens, UniProt O95076 139-225, N203Q)
HOXC10 [20] = molecular target: HOXC10 (Homo sapiens, UniProt Q9NYD6 254-340, K271E)
Chain of HOXC10 (Homo sapiens, UniProt Q9NYD6 254-340, K271E) (Q9NYD6 254-340 K271E): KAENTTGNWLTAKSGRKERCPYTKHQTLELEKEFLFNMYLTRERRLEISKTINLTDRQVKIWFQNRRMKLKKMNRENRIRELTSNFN

Chain of CRX (Homo sapiens, UniProt O43186 26-111, R41L) (O43186 26-111 R41L): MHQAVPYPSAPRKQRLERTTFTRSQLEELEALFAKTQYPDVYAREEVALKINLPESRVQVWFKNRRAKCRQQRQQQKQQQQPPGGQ
Chain of CRX (Homo sapiens, UniProt O43186 26-111) (O43186 26-111): as the sequence (O43186 26-111 R41L) above, with L16R counted along it
Chain of CRX (Homo sapiens, UniProt O43186 26-111, E42D) (O43186 26-111 E42D): as the sequence (O43186 26-111 R41L) above, with L16R, E17D counted along it
Chain of HOXA2 (Homo sapiens, UniProt O43364 129-215, Y150S) (O43364 129-215 Y150S): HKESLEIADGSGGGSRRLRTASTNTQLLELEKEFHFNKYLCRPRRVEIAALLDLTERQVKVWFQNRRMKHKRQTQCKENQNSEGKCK
Chain of HOXA2 (Homo sapiens, UniProt O43364 129-215) (O43364 129-215): as the sequence (O43364 129-215 Y150S) above, with S22Y counted along it
Chain of HOXA7 (Homo sapiens, UniProt P31268 116-202, W177C) (P31268 116-202 W177C): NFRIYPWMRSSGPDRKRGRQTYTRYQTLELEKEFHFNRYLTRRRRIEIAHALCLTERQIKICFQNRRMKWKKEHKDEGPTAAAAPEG
Chain of ALX4 (Homo sapiens, UniProt Q9H161 200-286, Q225E) (Q9H161 200-286 Q225E): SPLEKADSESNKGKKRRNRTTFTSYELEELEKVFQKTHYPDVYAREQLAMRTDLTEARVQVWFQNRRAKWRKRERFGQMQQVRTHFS
Chain of HOXA2 (Homo sapiens, UniProt O43364 129-215, R185K) (O43364 129-215 R185K): as the sequence (O43364 129-215 Y150S) above, with S22Y, R57K counted along it
Chain of HOXB6 (Homo sapiens, UniProt P17509 132-218, K202E) (P17509 132-218 K202E): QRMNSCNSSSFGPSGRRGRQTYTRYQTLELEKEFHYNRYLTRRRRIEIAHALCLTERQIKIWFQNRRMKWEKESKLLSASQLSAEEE
Chain of HOXC10 (Homo sapiens, UniProt Q9NYD6 254-340) (Q9NYD6 254-340): as the sequence (Q9NYD6 254-340 K271E) above, with E18K counted along it
Chain of ALX3 (O95076 139-225 N203Q): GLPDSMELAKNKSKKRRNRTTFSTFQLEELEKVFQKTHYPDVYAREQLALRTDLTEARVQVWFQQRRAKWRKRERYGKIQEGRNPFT
Chain of HOXB6 (Homo sapiens, UniProt P17509 132-218) (P17509 132-218): as the sequence (P17509 132-218 K202E) above, with E71K counted along it
Chain of HOXA2 (Homo sapiens, UniProt O43364 129-215, R185T) (O43364 129-215 R185T): as the sequence (O43364 129-215 Y150S) above, with S22Y, R57T counted along it
Chain of HOXA7 (Homo sapiens, UniProt P31268 116-202) (P31268 116-202): as the sequence (P31268 116-202 W177C) above, with C62W counted along it
Chain of ALX4 (Homo sapiens, UniProt Q9H161 200-286) (Q9H161 200-286): as the sequence (Q9H161 200-286 Q225E) above, with E26Q counted along it

For AGCGTCCG, the binding signal (CRX [1]) was 8.29 upbm affinity estimate (log intensity, higher = more binding, comparable within an allelic series), the binding signal (HOXA7 [2]) was 8.2 upbm affinity estimate (log intensity, higher = more binding, comparable within an allelic series) and the binding signal (CRX [3]) was 8.33 upbm affinity estimate (log intensity, higher = more binding, comparable within an allelic series). The binding signal (HOXA7 [4]) was 8.37 upbm affinity estimate (log intensity, higher = more binding, comparable within an allelic series) and the binding signal (CRX [5]) was 8.29 upbm affinity estimate (log intensity, higher = more binding, comparable within an allelic series).
For AGGCCTTA, the binding signal (CRX [1]) was 10.1 upbm affinity estimate (log intensity, higher = more binding, comparable within an allelic series) and the binding signal (CRX [3]) was 9.82 upbm affinity estimate (log intensity, higher = more binding, comparable within an allelic series).
With CACCGGAG the binding signal (CRX [1]) was 8.14 upbm affinity estimate (log intensity, higher = more binding, comparable within an allelic series), the binding signal (ALX4 [6]) was 8.15 upbm affinity estimate (log intensity, higher = more binding, comparable within an allelic series) and the binding signal (ALX4 [7]) was 8.15 upbm affinity estimate (log intensity, higher = more binding, comparable within an allelic series). For the same sequence, the binding signal (CRX [3]) was 8.3 upbm affinity estimate (log intensity, higher = more binding, comparable within an allelic series) and the binding signal (CRX [5]) was 8.27 upbm affinity estimate (log intensity, higher = more binding, comparable within an allelic series).
For GATTAACA, the binding signal (CRX [1]) was 12.9 upbm affinity estimate (log intensity, higher = more binding, comparable within an allelic series) and the binding signal (CRX [3]) was 12.5 upbm affinity estimate (log intensity, higher = more binding, comparable within an allelic series).
In the case of CCTAATAG, the binding signal (CRX [1]) is reported as 9.68 upbm affinity estimate (log intensity, higher = more binding, comparable within an allelic series) and the binding signal (CRX [3]) is reported as 9.47 upbm affinity estimate (log intensity, higher = more binding, comparable within an allelic series).
AAAGATTA was tested, and the binding signal (CRX [1]) was 12.9 upbm affinity estimate (log intensity, higher = more binding, comparable within an allelic series), the binding signal (PAX4 [8]) was 10.9 upbm affinity estimate (log intensity, higher = more binding, comparable within an allelic series) and the binding signal (PAX4 [9]) was 11.2 upbm affinity estimate (log intensity, higher = more binding, comparable within an allelic series). The binding signal (CRX [3]) was 12.8 upbm affinity estimate (log intensity, higher = more binding, comparable within an allelic series), the binding signal (PAX4 [10]) was 11.1 upbm affinity estimate (log intensity, higher = more binding, comparable within an allelic series) and the binding signal (PITX2) was 12.3 upbm affinity estimate (log intensity, higher = more binding, comparable within an allelic series). For the same sequence, the binding signal (PAX4 [11]) was 10.3 upbm affinity estimate (log intensity, higher = more binding, comparable within an allelic series) and the binding signal (CRX [5]) was 12.6 upbm affinity estimate (log intensity, higher = more binding, comparable within an allelic series).
CCGGGGCG was tested, and the binding signal (CRX [1]) was 8.1 upbm affinity estimate (log intensity, higher = more binding, comparable within an allelic series), the binding signal (HOXA2 [12]) was 7.04 upbm affinity estimate (log intensity, higher = more binding, comparable within an allelic series) and the binding signal (CRX [3]) was 8.23 upbm affinity estimate (log intensity, higher = more binding, comparable within an allelic series). The binding signal (HOXA2 [13]) was 10 upbm affinity estimate (log intensity, higher = more binding, comparable within an allelic series), the binding signal (HOXA2 [14]) was 10.3 upbm affinity estimate (log intensity, higher = more binding, comparable within an allelic series) and the binding signal (CRX [5]) was 8.38 upbm affinity estimate (log intensity, higher = more binding, comparable within an allelic series). For the same sequence, the binding signal (HOXA2 [15]) was 7 upbm affinity estimate (log intensity, higher = more binding, comparable within an allelic series).
In the case of ATCAGTTA, the binding signal (CRX [1]) is reported as 9.84 upbm affinity estimate (log intensity, higher = more binding, comparable within an allelic series) and the binding signal (CRX [3]) is reported as 9.71 upbm affinity estimate (log intensity, higher = more binding, comparable within an allelic series).
ACTTTATC was tested, and the binding signal (CRX [1]) was 10.6 upbm affinity estimate (log intensity, higher = more binding, comparable within an allelic series) and the binding signal (CRX [3]) was 10.4 upbm affinity estimate (log intensity, higher = more binding, comparable within an allelic series).
With GGGACCCC the binding signal (CRX [1]) was 8.14 upbm affinity estimate (log intensity, higher = more binding, comparable within an allelic series), the binding signal (HOXB6 [16]) was 8.9 upbm affinity estimate (log intensity, higher = more binding, comparable within an allelic series) and the binding signal (CRX [3]) was 8.1 upbm affinity estimate (log intensity, higher = more binding, comparable within an allelic series). The binding signal (CRX [5]) was 8.05 upbm affinity estimate (log intensity, higher = more binding, comparable within an allelic series) and the binding signal (HOXB6 [17]) was 9.08 upbm affinity estimate (log intensity, higher = more binding, comparable within an allelic series).
ACTATCCG was tested, and the binding signal (CRX [1]) was 9.31 upbm affinity estimate (log intensity, higher = more binding, comparable within an allelic series) and the binding signal (CRX [3]) was 9.26 upbm affinity estimate (log intensity, higher = more binding, comparable within an allelic series).
With ATTAATCC the binding signal (CRX [1]) was 13.5 upbm affinity estimate (log intensity, higher = more binding, comparable within an allelic series), the binding signal (PAX4 [8]) was 11.6 upbm affinity estimate (log intensity, higher = more binding, comparable within an allelic series) and the binding signal (CRX [3]) was 13.6 upbm affinity estimate (log intensity, higher = more binding, comparable within an allelic series). The binding signal (PITX2) was 13.4 upbm affinity estimate (log intensity, higher = more binding, comparable within an allelic series), the binding signal (PAX4 [18]) was 10.9 upbm affinity estimate (log intensity, higher = more binding, comparable within an allelic series) and the binding signal (CRX [5]) was 13.5 upbm affinity estimate (log intensity, higher = more binding, comparable within an allelic series).
With GGTTAAAC the binding signal (CRX [1]) was 10.2 upbm affinity estimate (log intensity, higher = more binding, comparable within an allelic series) and the binding signal (CRX [3]) was 9.96 upbm affinity estimate (log intensity, higher = more binding, comparable within an allelic series).
CCTTATTA was tested, and the binding signal (CRX [1]) was 11 upbm affinity estimate (log intensity, higher = more binding, comparable within an allelic series), the binding signal (HOXC10 [19]) was 11.3 upbm affinity estimate (log intensity, higher = more binding, comparable within an allelic series) and the binding signal (CRX [3]) was 10.9 upbm affinity estimate (log intensity, higher = more binding, comparable within an allelic series). The binding signal (ALX3) was 8.6 upbm affinity estimate (log intensity, higher = more binding, comparable within an allelic series), the binding signal (HOXC10 [20]) was 11.2 upbm affinity estimate (log intensity, higher = more binding, comparable within an allelic series) and the binding signal (CRX [5]) was 10.4 upbm affinity estimate (log intensity, higher = more binding, comparable within an allelic series).
